According to PubChem BioAssay AID624483 (NMMLSC, 2012):
Out of some 360,000 compounds screened, about 11,000 (3.1%) were called active. Inconclusive results (about 2%) are left out. Rule as the data show it: active = fluorescence intensity above about 16000; inconclusive = no clear call, values can overlap the other calls; inactive = below that. The entries come from a sample that favours actives as a whole.

Assay: compound fluorescence in toxin protease inhibitor counterscreen, primary screen, artefact control for toxin protease inhibitor project, biochemical, multiplex microsphere, HTS (AID 624483)
Conditions: compound autofluorescence counterscreen, microsphere flow cytometry; active compounds read high

Row | SMILES | fluorescence intensity
1 | COc1ccc(CN2CC(C(=O)NC3CCCCC3)CC2=O)cc1 (stereo not given) | 4380 (inactive)
2 | c1ccc2c(CSCc3nc4ccccc4[nH]3)cccc2c1 | 21700 (active)
3 | CCCCCC(=O)N1CCN(S(=O)(=O)c2ccc3c(c2)OCCCO3)CC1 | 5990 (inactive)
4 | Cc1ccc(S(=O)(=O)NCC(=O)N2CCOCCOCCOCCOCC2)cc1 | 3170 (inactive)
5 | CCN(CC)c1ccc(NC(=O)CN2C(=O)NC3(CCc4ccccc43)C2=O)cc1 (stereo not given) | 8580 (inactive)
6 | CN1OC[C@@H]2CN(C(=O)C(C)(C)C)[C@H](c3ccc(-n4ccnc4)cc3)C[C@@H]21 | 4320 (inactive)
7 | CCOCCCN(C(=O)Cn1nnc(-c2ccc(OC)c(OC)c2)n1)C(CC)C(=O)NC1CCCC1 (stereo not given) | 3360 (inactive)
8 | CC1(C(=O)Nc2cccc3c2CCCC3)CCN1C(=O)C1(c2ccccc2)CC1 (stereo not given) | 3760 (inactive)
9 | CCn1c(CNC(=O)c2cc(OC)c(OC)c(OC)c2)cc2cc(C)ccc21 | 3780 (inactive)
10 | Cn1nc(-c2ccc(Cl)cc2)c2cc(C(=O)NCc3ccco3)sc21 | 5560 (inactive)
11 | COCCCNC(=O)c1ccc(-c2c(C)noc2C)c2ccoc12 | 3520 (inactive)
12 | COc1ccc(NC(=O)NCc2ccc3c(c2)OCO3)c(OC)c1 | 5960 (inactive)
13 | Cc1ccc(N2C(=O)C3C(c4ccccc4)(C2=O)C3(c2ccccc2)c2ccccc2)cc1 (stereo not given) | 22200 (active)
14 | N#Cc1ccc(-c2nc3c(Cl)cc(C(F)(F)F)cn3c2Cc2ccccc2C(F)(F)F)cc1 | 5560 (inactive)
15 | CCOc1ccc(C(=O)NCCCN2CCCC2=O)cc1 | 3040 (inactive)
16 | Cc1cccc(NC(=O)C2CCCN2S(=O)(=O)c2ccc(F)cc2)c1C (stereo not given) | 12300 (inactive)
17 | Cc1ccc(NC(=O)CSc2nc(CSc3ccc(C)cc3)cc(=O)[nH]2)cc1 | 4220 (inactive)
18 | CCC(=O)OCc1c(C(F)(F)F)nn(C)c1Oc1cccc(C(F)(F)F)c1 | 18100 (active)
19 | Cn1nnnc1SCC(=O)N1CCN(C(c2ccccc2)c2ccccc2)CC1 | 3570 (inactive)
20 | COc1cc(NS(=O)(=O)c2ccccc2)ccc1-n1nc(C)cc1C | 17700 (active)
21 | CSc1ccc(/C=N\NC(=O)COc2ccc(Cl)cc2Br)cc1 | 17700 (active)
22 | Cc1ccc(S(=O)(=O)C(C#N)c2nc3ccccc3nc2N2CCCC2)cc1C (stereo not given) | 19400 (active)
23 | CCCc1nc(-c2ccccc2O)n(-c2ccccc2)n1 | 3640 (inactive)
24 | O=C(OC1CC2CC1[C@H]1CCCCN1C2=O)N1CCOCC1 (stereo not given in full) | 5270 (inactive)
25 | CCN(CC)S(=O)(=O)c1cc(C(=O)Nc2ccccn2)ccc1C | 24700 (active)

Row | SMILES | fluorescence intensity
26 | FC(F)(F)c1ccccc1Cc1c(-c2ccccc2)nc2c3ccccc3ccn12 | 6460 (inactive)
27 | Cc1nc2ccc(NC(=O)C(F)(F)F)cc2o1 | 21700 (active)
28 | C=CCn1c(SCn2nnc3ccccc3c2=O)nnc1-c1ccc(Cl)cc1 | 15200 (inactive)
29 | CCOC(=O)CNC(=O)CSc1nc2cccnc2n1CC | 4460 (inactive)
30 | COc1ccc2ccccc2c1CNc1nnnn1C | 4610 (inactive)
31 | COc1ccc(-c2cc(NC=O)c3ncc(-c4ccccc4)n3c2)cc1OC | 4190 (inactive)
32 | CC(=O)Nc1cc(-c2ccc(N3CCN(C)CC3)cc2)cn2c(-c3cccc(C(=O)N(C)C)c3)cnc12 | 2910 (inactive)
33 | O=C(CNS(=O)(=O)c1ccccc1)N1CCN(C(=O)c2ccco2)CC1 | 5790 (inactive)
34 | C=C(C)C(=O)O[C@H]1C/C(C)=C\C(=O)/C=C(\C)[C@H](O)[C@@H]2OC(=O)C(=C)[C@@H]21 | 2760 (inactive)
35 | O=C(CSc1ccc(-c2ccccc2)nn1)NCC1CCCO1 (stereo not given) | 3400 (inactive)
36 | O=[N+]([O-])c1c(NCCO)cc(Sc2nc3ccccc3s2)c2nonc12 | 16100 (active)
37 | CN(C)S(=O)(=O)N1CCN(c2ccc([N+](=O)[O-])cc2)CC1 | 4070 (inactive)
38 | CCCC(=O)N1CCC1(C)C(=O)NCc1ccc(SC)cc1 (stereo not given) | 4000 (inactive)
39 | O=C(CNC(=O)COc1ccccc1)NCCc1ccccn1 | 3410 (inactive)
40 | CN(C)C(CNC(=O)c1cccc(C#N)c1)c1ccco1 (stereo not given) | 3360 (inactive)
41 | Cc1nc(C(F)(F)F)ccc1C(=O)N1CCC1(C)C(=O)NS(=O)(=O)c1ccccc1Cl (stereo not given) | 2880 (inactive)
42 | O=C(NCCCNc1ccc([N+](=O)[O-])cc1Cl)c1ccccc1F | 4790 (inactive)
43 | COc1ccc(CCNc2nc(C)cc(C)n2)cc1OC | 3430 (inactive)
44 | COC(=O)c1ccc(CSc2nncn2C)cc1 | 11000 (inactive)
45 | COc1ccc(CC(=O)Nc2c(C(N)=O)oc3ccccc23)cc1 | 6330 (inactive)
46 | O=C(CSc1nnc(-c2cccnc2)n1CCc1ccccc1)NCc1ccccc1 | 2870 (inactive)
47 | Cc1c(C(C)CCCO)oc(=O)c2c1Oc1c(C)c(C(C)C[C@@H](C)O)oc(=O)c1C2 (stereo not given in full) | 3640 (inactive)
48 | Oc1ccc2nc(Cc3ccccc3)[nH]c2c1 | 4090 (inactive)
49 | CC(OC(=O)c1ccc(NS(=O)(=O)c2ccc3[nH]c(=O)[nH]c3c2)cc1)C(=O)Nc1cccc(Cl)c1Cl (stereo not given) | 3440 (inactive)
50 | CC(C)C[C@H]1CN([C@@H](Cc2ccccc2)CN2CCC[C@@H]2CN2C(=O)C(=O)NC[C@@H]2Cc2ccc(O)cc2)C(=O)C(=O)N1CCc1ccccc1 | 5350 (inactive)

Row | SMILES | fluorescence intensity
51 | CSc1ccc(CCNC(=O)CS(=O)(=O)Cc2nc(-c3ccccc3F)oc2C)cc1 | 5680 (inactive)
52 | O=c1c([N+](=O)[O-])cc(C(F)(F)F)cn1Cc1cccc(Cl)c1 | 22600 (active)
53 | Cc1occc1C(=O)NC1CCCN(Cc2ccc(CC(C)C)cc2)C1 (stereo not given) | 7560 (inactive)
54 | COC(=O)C1=C(C)N(C)C(=S)NC1c1cc(OC)ccc1OC (stereo not given) | 4360 (inactive)
55 | Cc1cc2ccccn2c1C(=O)c1cccc(S(=O)(=O)N2CCOCC2)c1 | 4300 (inactive)
56 | Cc1noc(C)c1COc1cccc(C(=O)Nc2cccnc2)c1 | 4200 (inactive)
57 | CNC(=O)c1ccsc1NC(=O)c1ccc(S(=O)(=O)N2CCOCC2)cc1 | 2470 (inactive)
58 | CCOC(=O)[C@]12CCC=C1N(Cc1ccco1)C(=O)[C@H](CC(=O)N1CCSCC1)C2 | 4160 (inactive)
59 | O=C(CSc1ccc(/C=N/NC(=O)c2cccc(F)c2)o1)Nc1ccccc1 | 8800 (inactive)
60 | CC(C)[C@@H](C(=O)OCC(=O)c1ccc2c(c1)NC(=O)CO2)N1C(=O)c2ccccc2C1=O | 3880 (inactive)
61 | Cc1ccc(NC(=O)[C@H](Cc2ccccc2)NC(=O)CC[C@H]2O[C@@H](n3ccc(=O)[nH]c3=O)[C@H](O)[C@@H]2O)cc1C | 5530 (inactive)
62 | O=C(CNC(=O)c1ccccc1)NCC(=O)OCC(=O)c1ccccc1 | 5170 (inactive)
63 | Cc1ccc(SCc2cc(=O)[nH]c(N3CCCCC3)n2)cc1 | 4420 (inactive)
64 | FC(F)(F)c1nnc2sc(-c3ccco3)nn12 | 22400 (active)
65 | CC(=O)Nc1nc(C)c(Cc2ccccc2)c(=O)[nH]1 | 2420 (inactive)
66 | Cc1cccc(CCNS(=O)(=O)c2ccc(S(=O)(=O)NC3CCCC3)cc2)c1 | 23700 (active)
67 | CC1CCC(NS(=O)(=O)c2ccc3c(c2)CC(=O)N3)CC1 (stereo not given) | 6000 (inactive)
68 | O=C(/C=C/[C@H]1O[C@@H](n2ccc(=O)[nH]c2=O)[C@H](O)[C@@H]1O)NCc1ccccn1 | 4540 (inactive)
69 | CC(C)(C)C(=O)CSc1nc2ccccc2o1 | 4330 (inactive)
70 | COC(=O)c1ccc(CNC(=O)c2ccc3oc(C(C)C)nc3c2)cc1 | 6320 (inactive)
71 | O=C(CNC(=O)c1cc2c(s1)CCC2)Nc1ccccc1Br | 24100 (active)
72 | CC(C)(C)OC(=O)N[C@H](C(=O)OC(C)(C)C)c1ccc(Br)cc1 | 3740 (inactive)
73 | COc1ccccc1C(=O)NC(=S)Nc1ccccc1N1CCCCC1 | 5870 (inactive)
74 | CCOC(=O)c1cnc(SCC(=O)Nc2cccc(OC)c2)nc1N | 24000 (active)
75 | CCn1c(CN2C(=O)CSc3ccccc32)n[nH]c1=S | 6470 (inactive)

Row | SMILES | fluorescence intensity
76 | Cc1cc(NC(=O)CSc2ncc(C(F)(F)F)cc2Cl)no1 | 3110 (inactive)
77 | O=C1CCCC2=C1C(c1cccs1)n1nc(SCc3ccccc3)nc1N2 (stereo not given) | 23700 (active)
78 | Cc1cccc(CNC(=O)c2sc(=O)n(Cc3ccccc3C)c2C)c1 | 4210 (inactive)
79 | CCCS(=O)(=O)N1CCCC(C(=O)NCc2ccco2)C1 (stereo not given) | 2870 (inactive)
80 | Cc1ccc(NC(=O)C(C)Sc2nnc(C3CC3)n2C2CC2)cc1S(=O)(=O)N1CCOCC1 (stereo not given) | 3820 (inactive)
81 | O=c1[nH]c(=O)n(Cc2ccco2)c2c1C(C(F)(F)F)(C(F)(F)F)N=C(c1ccco1)N2 | 24800 (active)
82 | O=C(NCCN1CCOCC1)c1ccccc1N1C(=O)[C@@H]2Cc3c([nH]c4ccccc34)C(c3cccc(Cl)c3)N2C1=O (stereo not given in full) | 5120 (inactive)
83 | Cc1ccc(NC(=O)c2oc(=O)c3ccccc3c2-c2ccccc2)c(C)c1 | 2070 (inactive)
84 | COc1ccc(NC(=O)c2sc(=O)n(Cc3ccc(S(=O)(=O)N(C)C)cc3)c2C)cc1 | 5230 (inactive)
85 | Nc1cc(N)nc(SCc2ccc(Cl)cc2)n1 | 4250 (inactive)
86 | CCn1c(CSCc2c(Cl)cccc2Cl)n[nH]c1=S | 5080 (inactive)
87 | O=[N+]([O-])c1ccccc1/C=N/n1c(COc2ccccc2)n[nH]c1=S | 22400 (active)
88 | COc1ccc(-c2cc(C(=O)N3CCN(c4ccc(F)cc4)CC3)no2)cc1 | 6330 (inactive)
89 | Cc1nccn1-c1ccc(NC(=O)[C@H]2O[C@@H](n3ccc(=O)[nH]c3=O)[C@H](O)[C@@H]2O)cc1 | 5140 (inactive)
90 | O=C(NCCS(=O)(=O)N1CCN(c2ccc(F)cc2)CC1)c1ccc2c(c1)OCO2 | 4110 (inactive)
91 | CCOC(=O)C1=C(CSc2nnnn2C)N(C)C(=O)NC1c1ccccc1 (stereo not given) | 4330 (inactive)
92 | CC(C)CNC(=S)NNC(=O)c1nn(C)cc1Cl | 8820 (inactive)
93 | Cc1ccccc1C(=O)Nc1ccccc1NC(=O)c1ccccc1C | 3760 (inactive)
94 | COc1ccc(S(=O)(=O)Nc2cc(C)on2)cc1NC(C)=O | 4100 (inactive)
95 | COc1ccc(OC)c(S(=O)(=O)NCCC(C)C)c1 | 4230 (inactive)
96 | Cc1ccccc1CN1CCN(C(=O)c2cccc(F)c2)CC1 | 2980 (inactive)
97 | Cc1cc2nc(-c3ccc(F)cc3)c(Cc3ccsc3)n2c(C)c1Br | 4760 (inactive)
98 | Cc1ccc(-c2nc(COC(=O)c3c(C)noc3C)cs2)cc1 | 9900 (inactive)
99 | CC(C)CNS(=O)(=O)c1ccc(OCC(=O)Nc2ccc3c(c2)OCO3)c(Cl)c1 | 16300 (active)
100 | CC(C)Cc1ccc(-c2cc3nc(NCc4cccc(Cl)c4)ccn3n2)cc1 | 3700 (inactive)
